PfM18AAP inh-1 = blocks P. falciparum M18 aspartyl aminopeptidase; recombinant PfM18AAP, H-Glu-NHMec fluorogenic cleavage; inhibition, % at 7.35 µM; hit rate 1.2% among 290,000;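 active = inhibition above the campaign mean inhibition over all tested compounds plus 3 SD, cut at about 28% in these data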;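 also: 0% = plate median of test compound wells and 100% = 2 mM ZnCl2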
PRMT1 FP inh = blocks human protein arginine methyltransferase 1; Q99873; recombinant PRMT1, activity-based probe fluorescence polarization; inhibition, % at 2.79 µM; hit rate 1.3% among 370,000; AID 652257;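 active = inhibition above about 21% made by adding two undisclosed values, limit read from the data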
MBD2 inh = blocks human MBD2 binding to methylated DNA; TR-FRET, MBD2 binding to methylated oligonucleotide; inhibition, % at 4.4 µM; Q9UBB5; AID 686964; hit rate 0.31% among 370,000; in the data active = inhibition above about 13%
UHRF1 MBD2 ctr = UHRF1 methyl-DNA binding inhibition. inhibition, % at 4.4 µM. Q96T88. UHRF1 binding to methylated oligo, TR-FRET. hit rate 0.75% among 370,000; in the data active = inhibition above about 21%;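 also: UHRF1 SRA domain binding a hemimethylated CpG hairpin DNA probe; 0% = median of test compound wells and 100% = reference inhibitor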
Target sequence (Q96T88 whole entry, looked up, the tested form may be a part): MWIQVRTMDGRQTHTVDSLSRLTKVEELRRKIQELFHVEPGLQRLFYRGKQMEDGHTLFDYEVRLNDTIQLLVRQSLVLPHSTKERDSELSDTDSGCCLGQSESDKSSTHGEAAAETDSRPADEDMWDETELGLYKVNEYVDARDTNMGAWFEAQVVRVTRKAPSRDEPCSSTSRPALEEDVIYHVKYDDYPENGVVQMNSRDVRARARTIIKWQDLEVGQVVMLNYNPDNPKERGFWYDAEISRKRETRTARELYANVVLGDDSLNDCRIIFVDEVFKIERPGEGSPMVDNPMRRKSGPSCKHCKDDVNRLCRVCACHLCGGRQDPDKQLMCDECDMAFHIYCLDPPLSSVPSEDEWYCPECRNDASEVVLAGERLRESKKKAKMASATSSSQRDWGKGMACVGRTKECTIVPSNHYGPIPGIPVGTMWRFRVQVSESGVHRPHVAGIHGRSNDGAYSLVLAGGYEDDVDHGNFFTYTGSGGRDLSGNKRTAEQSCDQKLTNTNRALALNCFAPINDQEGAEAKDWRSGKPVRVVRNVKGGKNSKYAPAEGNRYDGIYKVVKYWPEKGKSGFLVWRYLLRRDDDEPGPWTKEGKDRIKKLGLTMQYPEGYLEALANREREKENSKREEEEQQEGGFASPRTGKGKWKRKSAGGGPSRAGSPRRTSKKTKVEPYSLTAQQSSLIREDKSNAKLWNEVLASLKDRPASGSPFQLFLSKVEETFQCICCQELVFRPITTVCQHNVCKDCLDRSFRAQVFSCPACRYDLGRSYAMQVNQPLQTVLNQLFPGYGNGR
PfGluPho inh = PfG6PD (Plasmodium falciparum) enzyme inhibition | PfGluPho enzyme, NADPH resazurin-diaphorase fluorescence | inhibition, % at 20 µM | hit rate 0.78% among 350,000 | AID 504690;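 active = inhibition reaching at least a set limit at 20 µM in the primary screen, cut at about 59% in these data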;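 also: 0% = DMSO wells with substrate and 100% = DMSO wells lacking glucose-6-phosphate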
PfM18AAP inh-2 = PfM18AAP inhibition, confirmation | shares compounds with PfM18AAP inh-1 | inhibition, % at 7.35 µM | hit rate 28% among 2,400 | AID 2170 | recombinant PfM18AAP, H-Glu-NHMec fluorogenic cleavage;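 active = mean inhibition over replicate wells above the hit cutoff set for the earlier primary screen, cut at about 29% in these data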;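 also: 0% = median of test compound wells and 100% = 2 mM ZnCl2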
CTSL1 confirm = Cathepsin L (human) inhibition, confirmation. shares compounds with PfM18AAP inh-1. purified cathepsin L1, Z-Leu-Arg-MCA fluorescence. inhibition, % at 5.96 µM. 2,400 tested, under 10 active. AID 2178;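 active = average inhibition across replicates above the hit cutoff set in the earlier primary screen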;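 also: 0% = median of test compound wells and 100% = Z-Phe-Ala-diazomethylketone 1 µM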
Active calls of the source: *; / = not tested or not shown; ! = not confirmed by another sample. Only some compounds are listed: those with a hit (about 3.3% of all), similar ones and a draw of the others.

SMILES | PfM18AAP inh-1 | PRMT1 FP inh | MBD2 inh | UHRF1 MBD2 ctr | PfGluPho inh | PfM18AAP inh-2 | CTSL1 confirm
O=C(Oc1ccc(C(=S)N2CCCCC2)cc1)c1ccccc1 | 37* | 8 | 7 | 3 | -2 | 5 | 2
COC(=O)c1sc(N)nc1C(C)(C)C | -12 | 0 | 0 | -1 | 12 | / | /
O=C(c1ccc(-c2ccc([N+](=O)[O-])cc2Cl)o1)N1CCOCC1 | 39* | -2 | 6 | -2 | 3 | -20 | 4
Cc1ccc(-n2c(Cc3cccs3)nnc2SCc2ccc(Br)cc2)cc1 | / | -1 | -3 | 0 | / | / | /
CCN(CC)S(=O)(=O)c1ccc2oc(SCC(=O)NC3CC3)nc2c1 | 32* | 7 | -1 | 1 | 24 | -24 | -8
Cc1ccc(N2C(=O)CC(Sc3nc(C)cc(C)n3)C2=O)cc1 (stereo not drawn) | 2 | 0 | -4 | -1 | -7 | / | /
O=C(O)C1CCN(C(=O)CCN2C(=O)S/C(=C\c3ccccc3)C2=O)CC1 | 37* | 11 | 2 | 0 | -12 | -45 | 8
CCN(CCCNC(=O)C1CCC(=O)N1Cc1ccc(C)cc1)c1cccc(C)c1 (stereo not drawn) | 54* | 0 | 0 | -4 | 6 | -17 | 4
C[C@H](O)[C@@H]1C(=O)N2CCc3c([nH]c4c(-c5ccc6c(c5)OCO6)cccc34)[C@@H]2C[C@@H]1N(C)C(=O)Nc1ccccc1 | / | 1 | 1 | 1 | / | / | /
COC(=O)CCC(=O)N1CCCC(N2CCN(c3ccc(OC)cc3)CC2)C1 (stereo not drawn) | -17 | -2 | -2 | 1 | 8 | / | /
C(=N\Nc1ccc2nncn2n1)/c1ccccn1 | 41* | -4 | 2 | -6 | -13 | -5 | -5
COc1ccc(C(=O)C(C)OC(=O)c2cccc(S(=O)(=O)Nc3cc(Cl)c(OC)cc3OC)c2)cc1 (stereo not drawn) | -8 | / | / | / | -29 | / | /
CC(=O)Nc1nc(C)c(Oc2cccc(C(F)(F)F)c2)c(=O)[nH]1 | -4 | -2 | -4 | -1 | -4 | / | /
CNC(C)C(=O)NC(C(=O)NC(C)C(=O)NNc1ccccc1)C(C)C (stereo not drawn) | / | 4 | -3 | -1 | / | / | /
Cc1ncc(CO)c(/C=N/Nc2ccc(C(F)(F)F)cn2)c1O | 48* | 1 | -3 | -4 | -22 | -26 | 1
COc1cccc(C(=O)Nc2ccc(C(=O)NCC3COc4ccccc4O3)cc2)c1 (stereo not drawn) | / | 4 | 1 | 1 | / | / | /
COC(=O)c1ccc(C(=O)OC)c(=O)[nH]1 | 18 | 0 | 3 | 3 | -5 | -62 | 3
C=CCN(CC=C)Cc1cc(=O)oc2ccc3ccccc3c12 | / | -5 | 4 | -4 | / | / | /
Cc1ccc(NNC(=O)c2ccc(Cl)cc2)nn1 | 33* | -2 | -1 | 1 | 6 | 1 | 1
COc1ccc(S(=O)(=O)O)cc1P(=O)(c1ccccc1)c1ccccc1 | 2 | 1 | -5 | 0 | -4 | / | /
COc1ccccc1CC(=O)NCCN1C(=O)C2C3C=CC(C3)C2C1=O (stereo not drawn) | / | 3 | 3 | 2 | / | / | /
Cc1ccc(NC(=S)c2ccc3ccccc3n2)c(C)c1 | 42* | 5 | -2 | -1 | 56 | -1 | 2
O=C(N/N=C/c1cc2c3c(c1O)CCCN3CCC2)c1ccccc1O | 24 | 17 | -17 | -20 | 4 | / | /
C[C@@H]1CN([C@H](C)CO)C(=O)CCCn2cc(nn2)CO[C@H]1CN(C)S(=O)(=O)c1cn(C)cn1 | / | -5 | -2 | 1 | / | / | /
CCN(CC)c1cccc(OC2=NS(=O)(=O)c3ccccc32)c1 | 36* | 5 | -3 | -3 | 43 | 2 | 1
SMILES | PfM18AAP inh-1 | PRMT1 FP inh | MBD2 inh | UHRF1 MBD2 ctr | PfGluPho inh | PfM18AAP inh-2 | CTSL1 confirm
COc1ccc(/C=C2\SC(=O)N(CC(=O)NN3CCN(C)CC3)C2=O)cc1OC | 37* | 5 | -1 | -14 | 6 | -53 | 4
Oc1ccc(C(=S)N2CCCC2)cc1 | 33* | 2 | 5 | -2 | 43 | -18 | -1
Cc1cccc(NC(=S)NCc2ccco2)n1 | 38* | 3 | 1 | -4 | 25 | -35 | 1
CCO/C=C1\SC(=S)N(c2ccc(Cl)cc2)C1=O | 4 | 10 | -3 | 0 | -28 | / | /
O=C1c2nccnc2C(=O)N1Cc1ccccc1 | / | 1 | 8 | 0 | -7 | / | /
CN(C)C(=S)Nc1ccc2c(c1)OCO2 | 38* | 11 | -4 | -2 | 50 | 5 | 1
CC(=O)C1=C(c2ccccc2)NC(=S)NC1c1ccc(O)c(O)c1 (stereo not drawn) | 74* | 3 | 1 | 1 | -15 | 68* | 5
CCOc1cc(N2CCOCC2)c(OCC)cc1NC(=O)CSc1ncn[nH]1 | 49* | 3 | 1 | 5 | 5 | -13 | -3
CCN(CCCNC(=O)C1CCC(=O)N1Cc1ccccc1Cl)c1cccc(C)c1 (stereo not drawn) | 37* | -1 | 1 | 1 | 13 | -23 | -1
C[C@@H]1ON(C)[C@H]2C[C@H]3c4cc(-c5ccccc5)ccc4CCN3C[C@@H]12 | / | 2 | -1 | -5 | / | / | /
CC(=O)O[C@H]1[C@H](OC(C)=O)C[C@]2(OC(C)=O)C[C@H]1OC2=O | / | 6 | 8 | 6 | / | / | /
COc1cc(/C=N/N2C(=O)CSC2=S)ccc1O | 33* | 16 | -11 | -11 | 1 | 10 | -1
Cn1c(NC2=NC3(CCCC3)C3=C(CCCC3=O)N2)nc2ccccc21 | / | 2 | -4 | -1 | / | / | /
Nc1[nH]c(C(=O)c2ccccc2)c(-c2cccc3ccccc23)c1C(=O)c1cccs1 | / | 3 | -2 | 0 | / | / | /
Cc1cc(N/N=C/c2ccccc2O)nc(-c2ccccc2O)n1 | 42* | 0 | 0 | 0 | 18 | 40* | 9
COc1ccc(C2CC(c3ccc(Br)cc3)=NN2C(=S)Nc2ccccc2)cc1 (stereo not drawn) | 42* | 2 | -2 | 2 | 18 | -20 | 9
CN(C)c1ccc(/C=N\NC(=O)CC#N)cc1 | 50* | 0 | -5 | -5 | 11 | -34 | 3
C[C@@H](N)C(=O)Nc1ccc(Cl)cc1C(=O)c1ccc[nH]1 | / | -5 | 6 | -3 | / | / | /
CN(C)c1ccc(C2Nc3cccc4cccc(c34)N2)cc1 | 37* | 4 | 0 | -1 | 41 | -11 | -5
CCOC(=O)[C@@]12CN(C(=O)OC(C)(C)C)CC=C1N(Cc1ccc(OC)cc1)C(=O)[C@H]2CC(=O)NCCCN1CCCC1=O | / | -2 | -3 | 0 | / | / | /
COc1ccc(/C=C2\SC(N)=NC2=O)cc1Br | 0 | 6 | -3 | -5 | 8 | / | /
CC(=O)Oc1ccc(/C=c2\sc3ncnn3c2=O)cc1 | 35* | 7 | -5 | -1 | -14 | -11 | -7
COc1ccc(NC(=O)CN(C)C(=O)CSCC(=O)Nc2ccc(C)cc2)cc1 | / | 19 | 9 | 8 | -3 | / | /
CC(C)CCNC(=O)c1cc(-c2ccco2)nc2ccccc12 | -40 | 4 | -4 | 2 | 8 | / | /
